Laboratory results reported in PubChem BioAssay (NCI).
This is part of a sample that, as a whole, favours compounds with a hit. Of some 83,000 tested, about 20% had one in any assay.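 Testing used 96-well plates and a 48-hour single-concentration exposure. Example: -40 means 40% of the starting cells died.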 A number with no mark means an inactive call. The source made the active and inactive calls. How the source made its calls: active means growth percent below 10; inactive means the rest.

Columns and labels:
Test in all cases: NCI-60 one-dose screen, 48 h (100 = growth as untreated, 0 = no growth, -100 = all killed)
Details in all cases: 10 µM unless noted
[1] = system: RPMI-8226 leukemia
[2] = system: OVCAR-8 ovarian
[3] = system: OVCAR-5 ovarian
[4] = system: OVCAR-4 ovarian
[5] = system: SK-OV-3 ovarian
[6] = system: IGROV1 ovarian
[7] = system: OVCAR-3 ovarian
[8] = system: HS 578T breast
[9] = system: NCI/ADR-RES ovarian

SMILES	growth [1]	growth [2]	growth [3]	growth [4]	growth [5]	growth [6]	growth [7]	growth [8]	growth [9]
C=CC(=O)Nc1cccc(C)c1Nc1cc(-c2cccnc2Cc2c(C)c(OC)cc(OC)c2C)ncn1	-24.1% (active)	3.17% (active)	57.5%	41.9%	28.7%	42.6%	0.807% (active)	29.6%	35.3%
O=[N+]([O-])c1cccc(/C=C/c2ccccn2)c1	51.7%	86.2%	96.2%	70.5%	94%	86.7%	59.4%	–	81.2%
C#CC[C@H](N)C(=O)O	106% [20 µM]	99.2% [20 µM]	93.2% [20 µM]	107% [20 µM]	105% [20 µM]	106% [20 µM]	111% [20 µM]	111% [20 µM]	108% [20 µM]
C=C1c2c(C)nn(-c3ccc(N)cc3)c2N(C)C23CC1C1(C)c4c(C)nn(-c5ccc(N)cc5)c4N(C)C(C)(CC12)C3 (stereo not given)	40.9%	71%	101%	70.7%	70.6%	100%	78.4%	90.6%	78.8%
Cc1cc(Cl)nc(N(CCCNc2ccnc3cc(Cl)ccc23)Cc2ccccn2)n1	1.09% (active)	33.8%	56%	41.4%	65%	44.1%	62.8%	78.6%	32.2%
Cc1nn(Cc2ccccc2)cc1C(=O)Nc1sc2c(c1C(N)=O)CCC(=O)C2	-6.08% (active)	20.3%	73.8%	-7.95% (active)	116%	33.5%	9.48% (active)	28.8%	72%
Cc1cnc(Nc2ccc(OCCN3CCCC3)cc2)nc1NCc1ccco1	50.7%	95.1%	78.1%	59.4%	108%	71%	82.7%	80.3%	101%
CC(C)n1nc(C#Cc2cccc(NC(=O)c3cccc(C(F)(F)F)c3)c2)c2c(N)ncnc21	-11.8% (active)	-12.7% (active)	-27.5% (active)	11.4%	-51.6% (active)	-61.6% (active)	1.38% (active)	-31.2% (active)	-13% (active)
COc1cccc(-c2nc3sccn3c2-c2ccnc(NCCNS(=O)(=O)c3c(Cl)cccc3Cl)c2)c1	15.1%	39%	90.9%	59.7%	89.5%	57.2%	70.8%	87.8%	36.6%
